Structures are written as SMILES.
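Further: KINOMEscan kinase panel screen.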

One experiment concerns EPHA8. Particulars: concentration: 1 μM, replicates: in singlicate; n = 1.
Regarding `CN(c1ccc(NC(=O)Nc2cccc(Cl)c2)cc1)c1ccnc(N)n1.Cl` [GW830707], the “%Inh” value is 22%. Turning to `CC(=O)Nc1cn2nc(Oc3cccc(NC(=O)c4cccc(C(F)(F)F)c4)c3)ccc2n1`, the “%Inh” value was found to be 99.5%. `COc1ccc(C)c(Nc2ccnc(Nc3ccc(-c4cnc[nH]4)cc3)n2)c1.Cl` [GW784041]: the “%Inh” value is given as 26%. Take `Cl.Cl.NC(CNC(=O)c1cc(Br)c(-c2ccnc3[nH]ccc23)s1)c1ccccc1` (stereo not drawn) [GSK1322949]: the “%Inh” value was 24%.

A further experiment deals with EPHB1. Particulars: concentration: 1 μM, replicates: in singlicate; n = 1.
Take `Nc1ncc(-c2ccc3nccc(-c4ccncc4)c3c2)cc1S(=O)(=O)N1CCCCC1` [GSK1693850]: the “%Inh” value came out at 0%. `COc1cccc(CC(=O)N2CCc3cc(-c4cn(C)c5ncnc(N)c45)ccc32)c1` [GSK2608899]: the “%Inh” value was determined as 24%. Consider `CC(C)NCC(Cc1ccccc1)NC(=O)c1cc(Br)c(-c2ccnc3[nH]ccc23)s1.Cl.Cl` (stereo not drawn) [GSK1383281], for which the “%Inh” value was determined as 16%.

Regarding `Nc1ncc(-c2cn[nH]c2)c2scc(-c3ccc4c(c3)CCN4C(=O)Cc3ccccc3)c12` [GSK2593067], the “%Inh” value is 5%. As for `Cc1cccc(Nc2nc(NCCN)ncc2C(N)=O)c1` [GSK1292139], the “%Inh” value was determined as 1%. Same read-out and setting: the same measure for `CC(C)c1nc(-c2cccc(NS(=O)(=O)c3c(F)cccc3F)c2)c(-c2ccnc(Nc3ccc(N4CCOCC4)nc3)n2)s1.Cl` [GSK1723980]: 24%; for `Cc1ccc(-c2ccc3occ(-c4ccc(S(C)=O)cc4)c3c2)nn1` (stereo not drawn): 0%. Still for that read-out and setting: the same measure for `COc1ccc(C2=C(Nc3cccc(O)c3)C(=O)NC2=O)cc1` [SB-390766]: 9%; for `COc1ccc(NC(=O)c2ccoc2)cc1-c1ccc(C(=O)NCC2CC2)cc1` [GW810437]: 4%; for `Cc1nn2c(=O)cc(N3CCO[C@H](C)C3)nc2n1Cc1cccc(Cl)c1Cl` [GSK2373693]: 3%. Take `Cl.O=C(Nc1ccc(Oc2ccc3[nH]c(NC(=O)c4ccco4)nc3c2)cc1)Nc1cc(C(F)(F)F)ccc1F` [GW683134]: the “%Inh” value was 70%. With `O=C(O)C(F)(F)F.O=c1[nH]ccc2nc(N[C@@H]3CCNC3)nc(Nc3ccc4c(c3)S(=O)(=O)CC4)c12` [GSK2181306], the “%Inh” value is listed as 9%. Same read-out and setting: under `O=C(Nc1n[nH]c2cc(-c3cccs3)ccc12)C1CC1` [SB-731284] stands 0%; under `CNc1nccc(-c2ccc3c(N)n[nH]c3c2)n1` [GSK2206003], 5%; under `COc1cccc(NC(=O)NCCNc2ccnc(Nc3ccc(F)cc3)n2)c1` [GSK1379879], 5%. For `CN(c1ccc2c(c1)nc(NCc1ccccc1)n2C)c1ccnc(Nc2ccc(CS(C)(=O)=O)cc2)n1.Cl` [GW811603], the “%Inh” value is reported as 0%.

`Cc1ccc(O)cc1Nc1ccnc2cc(-c3ccc(CN4CCCCC4)o3)ccc12` [GW557777]: the “%Inh” value came out at 100%. Regarding `Cc1cccc(Nc2nc(N[C@H]3CCCC[C@H]3N)ncc2C(N)=O)c1.Cl` [GSK986310], the “%Inh” value came out at 32%. Still for that read-out and setting: under `c1ccc(Oc2ccc(Nc3ccnc4cc(-c5ccc(CN6CCCCC6)o5)ccc34)cc2)nc1` [GW567143] stands 6%; under `CC(C)c1nc(-c2ccc(F)c(NS(=O)(=O)c3c(F)cccc3F)c2)c(-c2ccnc(Nc3ccc(N4CCOCC4)nc3)n2)s1` [GSK1804250], 21%; under `CCNc1nccc(-c2c(-c3ccc(F)cc3)ncn2C2CCN(C)CC2)n1`, 0%. Consider `Fc1cc(Cl)ccc1Nc1ccnc2cc(-c3ccc(CN4CCSCC4)o3)ccc12` [GW560106], for which the “%Inh” value is reported as 43%. Take `NCCC(NC(=O)c1cc(Br)c(-c2ccnc3[nH]ccc23)s1)c1ccccc1.O=C(O)C(F)(F)F.O=C(O)C(F)(F)F` (stereo not drawn) [GSK1307810]: the “%Inh” value turned out to be 4%. In the case of `Cc1ccc(NC(=O)c2ccc(Cl)c(Cl)c2)cc1-c1ccc(C(=O)Nc2ccncc2)cc1` [GSK1398460], the “%Inh” value is 17%. For `O=C(O)C(F)(F)F.O=c1[nH]ccc2nc(N[C@@H]3CCNC3)nc(Nc3cc(Cl)cc(Cl)c3)c12` [GSK2188764], the “%Inh” value was 28%. For `Nc1ncnc2scc(-c3ccc(NC(=O)Cc4cc(F)ccc4F)cc3)c12.O=C(O)C(F)(F)F` [SB-731254-M], the “%Inh” value was determined as 0%. In the case of `Cc1ccc(NC(=O)c2ccnc(N3CCCCC3)c2)cc1-c1ccc(C(=O)NCC2CC2)cc1` [GW775610], the “%Inh” value stood at 0%.

With `Fc1cc(Cl)ccc1Nc1ccnc2cc(-c3ccc(CN4CCOCC4)o3)ccc12` [GW560109], the “%Inh” value is recorded as 50%. Take `CS(=O)(=O)c1cccc(CNc2nc(Nc3ccc4c(c3)CCC(=O)N4)ncc2C(F)(F)F)c1`: the “%Inh” value came out at 0%.

(Values after article PMC5540273 (PLoS ONE, 2017).)
